Only some compounds are listed: those with a hit (about 9.8% of all), similar ones and a draw of the others.
HttQ103 aggreg: inhibitors of mutant huntingtin aggregate formation in PC12 cells; PC12 HttQ103-GFP aggregates, Acumen cytometry, 40 h; Potency, µM (series often up to 46.1 µM), inactives show at the highest dose activity change, negative = inhibition, usual class: inhibitors; AID 1688; 1.1% of 220,000 active; also: potency is read from the fitted curve at half-maximal effect; % is scaled to controls: 0 for no effect and ±100 for the full control effect; nearly all actives have a fitted effect of over 60% in size
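Ecdysone-promoter PC12 model expressing HTT exon 1 Q103 fused to GFP, induced by tebufenozide at 100 nM final. Compounds titrated; aggregates sized 1–25 µm scored on a 488 nm laser cytometer.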
CBFb RUNX1 block: inhibitors of human CBF-beta and RUNX1 interaction; 230,000 tested, under 10 active; AlphaScreen CBFb-His/RUNX1-biotin binding, biochemical; Potency, µM (highest dose often 59.8 µM), for the others: top-dose activity, negative = inhibition, usual class: inhibitors; Q01196+Q13951; also: % of control where 0% means no effect
Target sequence (Q01196 whole entry, looked up): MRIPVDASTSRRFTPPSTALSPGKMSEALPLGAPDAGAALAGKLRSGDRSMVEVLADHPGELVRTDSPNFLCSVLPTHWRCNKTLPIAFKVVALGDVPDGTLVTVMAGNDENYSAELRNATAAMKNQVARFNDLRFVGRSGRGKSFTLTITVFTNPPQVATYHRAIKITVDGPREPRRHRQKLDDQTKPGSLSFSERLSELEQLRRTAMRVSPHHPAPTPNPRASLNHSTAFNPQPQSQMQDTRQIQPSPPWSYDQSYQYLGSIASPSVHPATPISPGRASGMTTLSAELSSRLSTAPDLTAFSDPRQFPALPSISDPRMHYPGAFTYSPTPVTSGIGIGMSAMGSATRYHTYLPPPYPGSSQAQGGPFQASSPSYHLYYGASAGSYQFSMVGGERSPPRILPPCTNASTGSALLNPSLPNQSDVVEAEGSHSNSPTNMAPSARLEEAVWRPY
Target sequence (Q13951 whole entry, looked up): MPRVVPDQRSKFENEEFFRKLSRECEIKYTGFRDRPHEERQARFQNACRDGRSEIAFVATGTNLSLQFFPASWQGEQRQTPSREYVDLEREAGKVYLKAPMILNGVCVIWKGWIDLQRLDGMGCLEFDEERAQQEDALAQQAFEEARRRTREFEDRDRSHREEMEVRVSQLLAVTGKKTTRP
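Inhibition was taken as any reduction in AlphaScreen signal from the CBF-beta–RUNX1 pair (His and biotin tags, 30 nM each), measured after compound (15 min) and bead (90 min) incubations at room temperature.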
HPGD block: blocks human HPGD enzyme activity | P15428 | purified HPGD, NADH fluorescence kinetic, PGE2 substrate | 4.3% of 150,000 active | Potency, µM, without a hit: at the highest dose activity change, negative = inhibition, actives largely listed as inhibitors | AID 894; active = well fitted inhibition curve with a large enough effect, not every such curve was filed as active; inconclusive = small, poorly fitted or top-dose-only effect, or another doubt; inactive = no such curve, though single readings can be large or run the other way; also: potency is read from the fitted curve at half-maximal effect; % is scaled to controls: 0 for no effect and ±100 for the full control effect
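NADH formation kinetics: reaction with 30 uM PGE2 and 1 mM NAD+ (final), 20 nM enzyme, Tris-HCl pH 8 with Tween 20, after 15 min compound preincubation at room temperature. Fluorescence change, last versus first of five reads.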
HTT ATP protect: Huntington cell model cytoprotection by ATP luminescence | PC12 HTT-Q103 induced, cytoprotection, ATP luminescence, 40 h | Potency, µM (series often up to 56.4 µM), for the others: cytoprotection (ATP increase), actives largely listed as activators | 0.14% of 230,000 active | AID 1471; also: potency is read from the fitted curve at half-maximal effect; % of control where 0% means no effect; nearly all actives have a fitted effect of over 45% in size
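Compounds were screened for protection of PC12 cells against cell death after tebufenozide induction (100 nM final) of mutant Huntingtin exon 1 (Q103) fused to GFP.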
JMJD2E inh: inhibitors of human JMJD2E histone demethylase; JMJD2E catalytic domain, FDH-coupled NADH fluorescence (FDH is formaldehyde dehydrogenase); Potency, µM (highest dose often 57.1 µM), for the others: top-dose activity change, negative = inhibition, actives largely listed as inhibitors; B2RXH2; AID 2147; 1.6% of 230,000 active; active = well fitted inhibition curve with a large enough effect, not every such curve was filed as active; inconclusive = small, poorly fitted or top-dose-only effect, or another doubt; inactive = no such curve, though single readings can be large or run the other way;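 also: potency is read from the fitted curve at half-maximal effect; 0% = wells with enzyme and -100% = buffer wells without enzyme; nearly all actives have a fitted effect of over 50% in size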
ALDH1A1 block: ALDH1A1 (human) enzyme inhibition; 7.3% of 220,000 active; Purified ALDH1A1, NADH fluorescence, propionaldehyde substrate; Potency, µM (highest dose often 75.3 µM), for the others: top-dose activity, negative = inhibition, usual class: inhibitors; P00352; AID 1030; active = well fitted inhibition curve with a large enough effect, not every such curve was filed as active; inconclusive = small, poorly fitted or top-dose-only effect, or another doubt; inactive = no such curve, though single readings can be large or run the other way;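 also: potency is read from the fitted curve at half-maximal effect; plate controls were no enzyme wells and a reference inhibitor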
An asterisk follows results filed as active; u = inconclusive; x = not tested or not shown; ! = not confirmed by another sample; [ ] = remark or other dose. Unless noted, calls follow the shape of the dose curve; as a rule, active = well fitted curve in the direction sought with a large enough effect; inconclusive = small, poorly fitted or top-dose-only effect, or another doubt; inactive = no such curve, though single readings can be large; an effect the other way counts as inactive or inconclusive.

SMILES	HttQ103 aggreg	CBFb RUNX1 block	HPGD block	HTT ATP protect	JMJD2E inh	ALDH1A1 block
Cc1ccc(C)n1-c1ccc(C(=O)Nc2ccccc2)cc1	u	1.4%	15.8µM*	-0.7%[10 µM]	-25.4%	28.2µM*
O=C(O)c1cc(N=Nc2ccc([N+](=O)[O-])cc2)ccc1O	x	3.0%[21.7 µM]	-3.3%	-24.0%[10 µM]	x	22.4µM*!
COc1ccc(N=Nc2ccc(O)c3ncccc23)cc1	-18.9%[9.22 µM]	1.5%	x	-32.6%[10 µM]	u	x
COC(=O)c1c(-c2ccc(C)cc2)csc1NC(=O)c1c(-c2ccccc2)noc1C	-24.3%	5.0%	u	-6.4%[10 µM]	u	u
COc1ccc(S(=O)(=O)N2CCN(C(=O)COc3ccccc3)CC2)cc1	0.3%[9.22 µM]	14.9%	x	2.2%[10 µM]	-1.7%	u
Cc1cccc(Cn2c(SCC(=O)Nc3ccccc3)nc3c2c(=O)[nH]c(=O)n3C)c1	-8.8%	3.5%	22.4µM*	-0.8%	-4.7%	u
Oc1ccccc1C1=Nc2ncnn2C(c2ccc(F)cc2)C1 (stereo unspecified)	-23.0%	5.0%	-11.4%	-10.5%[0.074 µM]	u	u
CN(C)C=NC(=O)c1cc(C(=O)c2ccccc2Cl)c[nH]1	10.6%	3.7%	x	5.9%[10 µM]	4.5%	u
O=C1CCCC(=O)C1Sc1ccc(Cl)cc1	19.0%	-4.7%	x	11.9%[10 µM]	4.6%	0.2%
CN(C)Cc1ccc(C(C)(C)C)cc1-c1cc(C(C)(C)C)ccc1CN(C)C	x	x	-11.3%	7.7%[10 µM]	x	-2.0%[13.5 µM]
O=C(Nc1ccccc1C(F)(F)F)Nc1cccc2ccccc12	13.2%	2.6%	-22.6%	1.5%	u	-1.0%
CCC1=NN2C(=N)/C(=C\c3ccc(SCc4ccco4)o3)C(=O)N=C2S1	8.4%	u	-23.4%	-6.7%	-9.0%	-11.4%
CCOc1ccc(CNc2ccc(N3CCCC3)cc2)cc1	-15.5%	u	-1.6%	-4.6%[0.074 µM]	15.8µM*	7.94µM*
Cc1nc2c3ccccc3nc(SCC(=O)c3ccc(Cl)cc3)n2n1	-1.4%	4.4%	-7.8%	-17.0%[10 µM]	-1.7%	0.3%
O=C(NCc1ccc(/C=c2\sc3n(c2=O)CCN=3)o1)C(=O)Nc1ccccc1	12.3%	14.8%	x	x	18.6%	u
CCOC(=O)c1nc(C)sc1-c1ccnn1S(=O)(=O)c1ccc(C)cc1	0.9%[9.22 µM]	-13.2%	x	8.9%[10 µM]	-1.8%	3.16µM*
Cn1c(COc2ccc(Cl)cc2)nnc1SCc1ncc(-c2ccccc2)o1	14.5%[9.22 µM]	-10.0%	-5.2%	-49.5%[10 µM]	-26.2%	20µM*
O=c1[nH]c2ccc(S(=O)(=O)N3CCC(Cc4ccccc4)CC3)cc2o1	3.5%	-1.4%	x	-21.1%	-9.2%	12.9%
O=C(O)c1cc(=O)[nH]c(=S)[nH]1	x	x	-4.3%	-3.9%[10 µM]	x	-1.6%[13.5 µM]
CCN(CC)S(=O)(=O)c1ccc(/C(O)=C(\C#N)c2nc3ccccc3n2C)cc1	-33.2%	2.5%	-18.3%	-27.4%[10 µM]	-13.5%	20µM*
CCCN(CC(=O)Nc1ccc(Cl)cc1Cl)C(=O)/C=C/c1ccco1	u	-4.0%	-2.6%	6.3%[10 µM]	-1.2%	0.224µM*
O=C(c1ccco1)N1CCC2(CCCN(c3cccc(-c4ccccc4)c3)C2)CC1	x	x	-7.2%	u	x	25.1µM*
O=C(Cn1cnc2sc(-c3ccccc3)cc2c1=O)NCc1ccccc1	-9.3%	-1.0%	-21.2%	-98.3%	-12.6%	13.0%
O=c1/c(=C\c2cc([N+](=O)[O-])cc([N+](=O)[O-])c2O)sc2nc3ccccc3n12	-2.5%	u	x	-14.8%	u	7.94µM*
CC(C)c1ccc(NC(=O)C(c2ccccc2)N(Cc2ccco2)C(=O)CC2NC(=O)NC2=O)cc1 (stereo unspecified)	21.4%	-1.8%	x	-36.8%	1.9%	7.94µM*
SMILES	HttQ103 aggreg	CBFb RUNX1 block	HPGD block	HTT ATP protect	JMJD2E inh	ALDH1A1 block
O=C(Nc1ccc(N2CCOCC2)cc1)c1nc2ccccc2s1	8.4%[9.22 µM]	5.1%	x	-4.8%[10 µM]	2.6%	x
Cc1ccccc1OCC(=O)N/N=C/c1cn(Cc2ccccc2)c2ccccc12	1.1%	2.3%	u	-9.8%[1.9 µM]	20.1%	u
O=C(O)CC12CC3CC(C1)CC(n1ncc(NCc4ccc5c(c4)OCO5)c(Cl)c1=O)(C3)C2	1.2%	-3.8%	x	-12.1%	2.3%	u
O=C(N/N=C/c1cccs1)c1cc(-c2cccc3ccccc23)n[nH]1	u	-3.3%	25.1µM*	1.6%[10 µM]	-9.0%	-0.8%
Cc1ccccc1C1CCCN(Cc2nc(C3CC3)no2)C1 (stereo unspecified)	5.5%[9.22 µM]	10.7%	x	18.3%[10 µM]	2.7%	-15.5%
CC(C)C1C(C#N)=C(N)SC(N)=C1C#N	3.7%	2.4%	u	-8.9%[10 µM]	u	8.91µM*
C(=N\Nc1nc2ccccc2[nH]1)/c1ccccn1	7.08µM*	u	x	-198.6%	-11.1%	4.5%
Cc1ccc(C)c(-c2csc(N/N=C/c3ccco3)n2)c1	-8.6%	u	x	-26.0%	u	-8.6%
COc1cccc(/C=N/NC(=O)CN2CC(c3ccccc3)CC2=O)c1O (stereo unspecified)	3.55µM*	-7.7%	-14.1%	x	u	-2.2%
CC(C)CCN1CCNC(=O)C1CC(=O)Nc1ccc(F)cc1 (stereo unspecified)	17.1%	0.4%	-14.2%	-5.3%[0.074 µM]	-3.4%	17.8µM*
CCCc1cc(C(N)=O)c(NC(=O)c2cc(C)on2)s1	-16.7%	1.8%	-15.5%	-10.5%	-10.9%	u
CCOC(=O)CN1CC23C=CC(O2)C(C(=O)NCc2ccc(C)cc2)C3C1=O (stereo unspecified)	2.6%	1.2%	15.8µM*	-0.8%	-4.1%	-2.6%
Cc1cccc(NC(=O)C2C(c3ccccc3)C2(Cl)Cl)c1 (stereo unspecified)	-3.1%[9.22 µM]	u	x	6.8%[10 µM]	4.0%	25.1µM*
CC(C)(C)c1ccc(C(=O)NCCCN2CCN(CCCNC(=O)c3ccc(C(C)(C)C)cc3)CC2)cc1	7.08µM*	0.0%	-18.1%	-53.9%[10 µM]	1.0%	u
COc1ccccc1NC(=O)CNC(=O)c1ccccc1C	-5.2%[9.22 µM]	-6.5%	20µM*	-7.9%	2.0%	-10.9%
O=C(c1cncc(Br)c1)N1CCCc2ccccc21	-7.9%	2.2%	-11.3%	-7.8%	-2.6%	-10.4%
C=CCN(CC=C)S(=O)(=O)c1ccc(NC(=S)NC(=O)Cc2ccc(OC)cc2)cc1	-11.1%	0.1%	-11.7%	-8.8%	-0.9%	-7.6%
CC(C)Cc1c2c([nH]c(=S)c1C#N)CCCC2	1.6%	6.4%	22.4µM*	x	-0.8%	-8.3%
CCc1ccc(C(O)(c2ccccc2OC)C(CN2CCOCC2)c2ccccc2)cc1 (stereo unspecified)	11.2µM*	-13.3%	x	-104.1%	-1.6%	4.7%
COCCNC(=O)/C(C#N)=C/c1cc(C)n(-c2ccc(C)cc2)c1C	6.6%[9.22 µM]	-20.2%	x	-12.1%[10 µM]	u	5.62µM*
CCN(CC)S(=O)(=O)c1ccc(N/N=C/c2cc(OC)c(OC)cc2OC)nc1	9.5%	1.1%	u	x	u	u
CCOCCCNC(=O)C1CCCN1C(=O)Nc1ccccc1[N+](=O)[O-] (stereo unspecified)	2.3%[9.22 µM]	4.1%	x	0.7%[10 µM]	3.7%	-0.5%

Screening data: PubChem, National Center for Advancing Translational Sciences (NCATS)
